From PubChem BioAssay (NCI)
The panel holds about 83,000 compounds, 20% with a hit somewhere; the sample as a whole holds those more often.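 Single-concentration screen, 48 h exposure, 96-well plates. Endpoint: percent growth. Below 10 = active.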 A number with no mark means an inactive call. Calls of active or inactive are those of the source.

How the values were obtained:
Test in all cases: NCI-60 one-dose screen, 48 h (100 = growth as untreated, 0 = no growth, -100 = all killed)
Details in all cases: 10 µM unless noted
SR leukemia = system: SR leukemia
RPMI-8226 leukemia = system: RPMI-8226 leukemia
OVCAR-8 ovarian = system: OVCAR-8 ovarian
OVCAR-5 ovarian = system: OVCAR-5 ovarian
OVCAR-4 ovarian = system: OVCAR-4 ovarian
SK-OV-3 ovarian = system: SK-OV-3 ovarian
IGROV1 ovarian = system: IGROV1 ovarian
HS 578T breast = system: HS 578T breast
NCI/ADR-RES ovarian = system: NCI/ADR-RES ovarian
T-47D breast = system: T-47D breast
BT-549 breast = system: BT-549 breast
MDA-MB-435 melanoma = system: MDA-MB-435 melanoma
SW-620 colon = system: SW-620 colon
MCF7 breast = system: MCF7 breast
HCT-116 colon = system: HCT-116 colon
HCC-2998 colon = system: HCC-2998 colon
KM12 colon = system: KM12 colon
OVCAR-3 ovarian = system: OVCAR-3 ovarian

SMILES	growth (SR leukemia)	growth (RPMI-8226 leukemia) [%]	growth (OVCAR-8 ovarian) [%]	growth (OVCAR-5 ovarian) [%]	growth (OVCAR-4 ovarian)	growth (SK-OV-3 ovarian)	growth (IGROV1 ovarian) [%]	growth (HS 578T breast) [%]	growth (NCI/ADR-RES ovarian) [%]	growth (T-47D breast) [%]	growth (BT-549 breast)	growth (MDA-MB-435 melanoma) [%]	growth (SW-620 colon) [%]	growth (MCF7 breast) [%]	growth (HCT-116 colon)	growth (HCC-2998 colon) [%]	growth (KM12 colon) [%]	growth (OVCAR-3 ovarian) [%]
Fc1cccc(Oc2ccc(Nc3ncnc4ccc(OCCCN5CCOCC5)cc34)cc2Cl)c1	20.9%	38.5	62	78.1	53.5%	7.14% (active)	12.1	74.5	55.1	36	79%	54.3	61.1	50.4	69.4%	57	45.9	
Cc1ccc2c(n1)C(=O)C(Br)=C(CC(C)C)C2=O	17%	53	97.6	102	104%	101%	81.5	102	98.4	82	99.4%	104		93.2	61.6%	105	99.3	
CCOC(=O)c1ccc2c(c1)nc(-c1ccccc1)n2C1CCCCC1	62.9%	63.7	89.5	117	102%	36.7%	106	111		66.8	93%	102	111	93.3	63.7%		95.1	108
OB1OCc2cc(/C=C/c3cccc(C(F)(F)F)c3)ccc21	-1.55% (active)	15.7	10.8	37.6	-12.9% (active)	15.9%	16.8	23.3	15.2	20.4	8.09% (active)	20.8	15.5	21.8	0.518% (active)	32.5	14.6	
Nc1nc2ccccc2c2c(=O)c3cccc(Cl)c3sc12	89%	96.1	94	75	81.1%	86.5%	73.8	101	93.1	38.7	99.2%	96.9	89	12.2	64.8%	63	89.8	
CCCC/C(CC)=N\NS(=O)(=O)c1ccc([N+](=O)[O-])cc1	97.5%	101	100	94.6	100%	95.9%	105	103		95.3	114%	107		102	99.6%		98.6	107
CC(C)c1ccc(C(=O)Nc2nc3ccc(O)c(CN(C)C)c3s2)cc1	32.9%	70.1	82.8		74.4%	90.8%	80.7	86.8	87.8	77.8	73.6%	55.4	36.2	80.5	47.3%	63.7	36	
C#CCOC(=O)/C=C/c1cn(-c2ccccc2)nc1-c1ccc(OC)cc1	83.2%	105	78.5		90.7%	89.3%	74	76.9	98.4	88.3	108%	107	112	79.1	74.8%	105	96.9	103
O=C(Nc1cccc(Cl)c1)Nc1cccc(Cn2c(=O)[nH]c3ccc(Oc4ncccn4)cc3c2=O)c1	21.4%	25.3	37.4		13.3%	70.7%	62	51.8	95.5	16.3	48%	42.6	72.3	35.8	22.9%	69.7	29.5	33.5
